Sampled rows, rich in hits. Any-hit rate of the full collection: about 3.8%.
HT1080 IDH1KD tx – kills HT-1080 cells with IDH1 knockdown | Potency, µM (series often up to 46.1 µM), without a hit: top-dose activity, negative = toxicity, usual class: cytotoxic | HT-1080 IDH1 knockdown viability, ATP luminescence, 48 h | AID 686971 | actives 2% (n = 360,000);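 further: 0% = DMSO wells and -100% = cell-free medium wells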
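Assay cells: HT-1080 with IDH1 knockdown, 750 per well, RPMI/5% FBS. Exposure: 48 h at 37 °C following 2 h pre-incubation. Read: CellTiter-Glo luminescence; fitted concentration-response, curve class assigned.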
S2 tox – reduces viability in counter-screen for ATXN expression inhibitors; AID 651635; S2 cells (HEK-293 line with an ATXN2-luciferase reporter) viability, CellTiter-Fluor protease fluorescence, 24 h; actives 0.49% (n = 400,000); Potency, µM (highest dose often 56.7 µM), actives largely listed as cytotoxic; further: nearly all actives have a fitted effect of over 40% in size
HT1080-NT tox – kills 2HG-producing HT-1080-NT fibrosarcoma cells | HT-1080-NT fibrosarcoma viability, CellTiter-Glo ATP luminescence, 48 h | Potency, µM (highest dose often 46.1 µM), for the others: at the highest dose activity, negative = less viability, usual class: cytotoxic | actives 1.6% (n = 360,000);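 further: NT is the 2HG producing partner of a matched IDH1 knockdown line; 0% = DMSO-treated cells and -100% = media-only wells without cells; nearly all actives have a fitted effect of over 55% in size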
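750 cells/well, RPMI + 5% FBS; 2 h settle, compound pin-transfer, 48 h at 37 degrees C. CellTiter-Glo 10 min RT, luminescence. Normalized to DMSO and media-only wells.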
ATXN2 expr inh – reduces ATXN2 reporter expression in HEK-293 cells. Potency, µM (titrated, usually from 57 µM), for inactives: at the top dose activity change, negative = inhibition, usual class: inhibitors. AID 1745845. HEK-293 ATXN2-luciferase reporter, luminescence, 24 h. actives 0.72% (n = 360,000); further: on the % scale 0 is the no-effect control and ±100 the full control effect; nearly all actives have a fitted effect of over 55% in size
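ATXN2-luciferase reporter cells (luciferase flanked by upstream and downstream ATXN2 gene portions) were treated 24 h at 37 °C with compounds at up to 57 uM. SteadyGlo luminescence gave expression; GF-AFC fluorescence gave viability.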
TGFb inhibitor – TGF-b pathway inhibition; Potency, µM (series often up to 46.1 µM), without a hit: at the top dose activity, negative = inhibition, most hits filed as inhibitors; HepG2 CAGA-GFP TGF-b/SMAD3 reporter, GFP fluorescence, 18 h; TGF-beta stimulated, 500 pg/mL final; actives 1.2% (n = 410,000); further: on the % scale 0 is the no-effect control and ±100 the full control effect; nearly all actives have a fitted effect of over 65% in size
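HEPG2 CAGA-GFP, 1000 cells/well; 2 h settle, 37 C; cpd via pin tool; TGF-b 500 pg/mL final; 18 h, 37 C; GFP imaging ex488/em500-530; %Activity normalised to -TGF-b and +DMSO controls; CRC fit, curve class.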
HepG2 viability – kills HepG2 cells in TGF-b inhibitor counter-screen. Potency, µM (highest dose often 46.1 µM), for the others: top-dose activity change, negative = cytotoxicity, usual class: cytotoxic. AID 588856. actives 0.76% (n = 410,000). HepG2 CAGA-GFP viability, ATP luminescence, 18 h
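HepG2 CAGA-GFP cells (1000/well, DMEM with 1% FBS) received compound, then TGF-beta at 500 pg/mL final, and were incubated 18 hours at 37 degrees C. Viability was read by CellTiter-Glo luminescence. Media-only wells were set as complete cell-killing and DMSO as no toxicity.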
Numbers without * were called inactive; i = inactive; ? = inconclusive; nt = no result shown; ! = a repeat was not active; [ ] = another dose, or the depositor's remark. The call rests on the fitted dose curve; in most records, active means well fitted curve in the direction sought with a large enough effect; inconclusive means small, poorly fitted or top-dose-only effect, or another doubt; inactive means no such curve, though single readings can be large; an effect the other way counts as inactive or inconclusive. Potency means the concentration at half of the fitted maximal effect.

SMILES | HT1080 IDH1KD tx | S2 tox | HT1080-NT tox | ATXN2 expr inh | TGFb inhibitor | HepG2 viability
CCCCNc1c(-c2ccc(OC)c(SC(C)CC)c2)nc2ccc(C)cn12 (stereo not given) | ? | 11µM* | 21µM* | 13µM*! | 13µM* | 14µM*
CC1CCN(C(=O)C(C)OC(=O)c2ccc(S(C)(=O)=O)c([N+](=O)[O-])c2)CC1 (stereo not given) | nt | nt | nt | nt | 10µM* | -77%
O=C(/C(=C/O)N=Nc1cccc(C(F)(F)F)c1)c1ccccc1 | -23% | i | ? | ? | ? | -6%
CCc1cccc(NC(=O)C(Cc2ccccc2)NS(=O)(=O)c2ccc3c(c2)c(=O)n(C)c(=O)n3C)c1 (stereo not given) | nt | i | nt | -32% | 4.5µM* | -31%
COc1ccc(-c2cc(C(=O)NCc3ccco3)c3ccccc3n2)cc1OC | -6% | i | -8% | -12% | 17% | 0.5µM*
CC(C)N(CC[C@H](c1ccccc1)c1cc(CO)ccc1O)C(C)C | nt | nt | nt | -7% | nt | nt
O=C(c1ccco1)N(Cc1cc2ccccc2[nH]c1=O)C1CCCCC1 | -10% | i | -5% | 9% | ? | -13%
COc1ccc(S(=O)(=O)NN(C)c2nc(C(F)(F)F)nc3ccccc23)cc1 | 16µM* | ? | 21µM* | -21% | 3% | 2%
COC(=O)C1C=CC(OC2OC(COC(C)=O)C(OC(C)=O)C(OC(C)=O)C2OC(C)=O)n2c(=O)n(-c3ccccc3)c(=O)n21 (stereo not given) | 5.8µM* | ? | ? | ? | ? | -86%
O=C(Nc1ccccc1)N1CCC(c2nc(-c3ccc(S(=O)(=O)N4CCOCC4)cc3)no2)CC1 | 7.9µM* | i | 10µM* | -19% | 31% | 0%
C[C@@H]1[C@H](c2ccccc2)OCCS(=O)(=O)N1Cc1cccc(Cl)c1 | nt | nt | nt | nt | ? | -2%
COc1ccc(C(C)(O)c2nc(-c3cccc(C(C)C)c3)cs2)cc1 (stereo not given) | ? | i | ? | ? | ? | 20µM*
CCS(=O)(=O)Nc1ccc(C2=NN(C(=O)c3ccco3)C(c3ccco3)C2)cc1 (stereo not given) | 16µM* | ? | ? | -14% | ? | -14%
Cc1c(C(=O)N(Cc2ccco2)Cc2ccccc2Cl)oc2ccc(F)cc12 | nt | i | nt | 1% | ? | -39%
Cc1cc(N/N=C/c2cccc(F)c2)nc(NCc2ccccc2)n1 | 16µM* | ? | 21µM* | -18% | ? | -29%
Cc1nc2c(C)cccc2c2c1CCN2c1ccccc1F | ? | i | -8% | ? | ? | -27%
CC(C)N(C(=O)N1CCN(c2ccnc3cc(Cl)ccc23)CC1)C(C)C | -21% | ? | -21% | 25µM* | 0% | 1%
CC(C)c1ccc(NC(=O)N2CCc3ccccc3C2)cc1 | -26% | i | 0% | 80% | -6% | -14%
Nc1nc(-c2ccc(NC(=O)c3ccco3)cc2)cs1 | 16µM* | i | 7.3µM* | 16µM* | 14% | -26%
CCC(=O)N[C@@H]1c2ccccc2C2(CCN(Cc3cnc(N(C)C)s3)CC2)[C@H]1OC | nt | i | nt | nt | nt | nt
CCOc1ccc(S(=O)(=O)Nc2cccc(Cl)c2)cc1 | -4%[9.24 µM] | i | ? | -32% | -30% | -8%
COc1ccccc1-n1cc(-c2ccccc2)[nH]c1=S | 10% | ? | 10% | nt | -3% | -21%
Cc1cc(OC(C)C(=O)N(Cc2ccco2)Cc2ccco2)cc(C)c1Cl (stereo not given) | nt | nt | nt | nt | ? | -70%
COC(=O)/C=C/c1ccccc1S(=O)(=O)N(Cc1ccccc1)Cc1ccco1 | 4.6µM* | ? | 4.6µM* | -21% | ? | -7%
N#CC1c2ccccc2-c2ccccc2N1C(=O)c1ccccc1 (stereo not given) | 9.2µM* | i | ? | nt | -25% | -15%
SMILES | HT1080 IDH1KD tx | S2 tox | HT1080-NT tox | ATXN2 expr inh | TGFb inhibitor | HepG2 viability
COc1ccc(C2CC(=O)N(Cc3ccc(F)cc3)c3ccccc3S2)cc1 (stereo not given) | nt | ? | nt | ? | 16µM* | -43%
CCc1ccc(NC(=O)CSc2nc(=O)n(Cc3ccncc3)c3c2CCC3)cc1 | nt | i | nt | -10% | -26% | -20%
COC(=O)c1c(-c2ccc(Cl)cc2)noc1N1CCN(c2cccc(OC)c2)CC1 | nt | i | nt | 1% | -10% | 0%
O=C(CSc1nc2ccccc2s1)NNC(=O)Nc1ccc(Cl)c(Cl)c1 | -7% | i | -2% | 3% | -1% | -18%
CCN(CC)CCNC1=NCCn2c1cc1cc(OC)ccc12 | ? | i | ? | ? | 3% | -54%
COc1ccccc1NC1=C(N2CCCCC2)C(=O)c2ccccc2C1=O | ? | ? | 4.6µM* | ? | ? | 16µM*
Cc1ccc(-c2nc(N/N=C/c3cccnc3)c3ccccc3n2)cc1 | ? | i | 11µM* | 71% | ? | 14µM*
O=C(c1ccco1)N1CCN(c2ncnc3scc(-c4ccccc4)c23)CC1 | 10µM* | i | 7.3µM* | -11% | 0% | -28%
COc1ccc(NC(=O)N(C)[C@H]2C[C@H]3c4[nH]c5ccc(-c6ccc7c(c6)OCO7)cc5c4CCN3C[C@H]2[C@H](C)O)cc1 | 23µM* | 20µM* | 23µM* | 16µM* | ? | -83%
COc1cccc(NC(=S)N(CCCN2CCCC2)Cc2cccn2Cc2ccc(Cl)cc2)c1 | 18µM* | ? | 21µM* | ? | ? | -178%
CC1=CC(C)(C)N(S(=O)(=O)c2ccc(C)cc2)c2ccccc21 | ? | i | 6.3µM* | 0% | ? | -36%
CCOC(=O)c1ccc(N2C(=O)c3n[nH]c(C)c3C2c2cccc(Br)c2)cc1 (stereo not given) | nt | nt | nt | nt | ? | -104%
COCCCNC(=O)c1ccc2c(c1)N=C(C)c1c(C)ccc(C)c1S2 | nt | ? | nt | 23% | ? | -29%
CCCn1c(SCC(=O)Nc2ccccc2C(=O)OC)nc2c1c(=O)n(C)c(=O)n2C | 2% | nt | 9% | nt | 0% | 3%
COc1ccc(-c2nc3ccc(Br)cn3c2Cc2ccccc2)cc1OC | ? | ? | ? | -19% | ? | -3%
O=C1/C(=C/c2ccncc2)SC(=S)N1Cc1ccccc1 | 18µM* | i | 23µM* | -31% | ? | -46%
Cc1ccc(C2N=C(Nc3nc4ccccc4o3)NC3=C2C(=O)CC(C)(C)C3)cc1 (stereo not given) | nt | nt | nt | nt | 1% | 6%
CCOC(=O)c1c(-c2cccs2)csc1NC(=O)CN1CC(C)OC(C)C1 (stereo not given) | ? | i | ? | -10% | ? | 20µM*
COC(=O)N/N=C/c1ccc(-c2ccc(C)c(Cl)c2)o1 | 23% | i | 10% | 10% | 0% | 9%
COc1ccc(-n2c(C)cc(C(=O)CCl)c2C)cc1 | 15µM* | 27µM* | ? | 30µM* | ? | 22µM*

Compound activity as filed in PubChem BioAssay.
